Screening results (PubChem)
Shiga inhibitor: Shiga toxin inhibition; 290,000 tested, 9.2% active; inhibition, % at 38.7 µM; AID 2315; Vero cells, Shiga toxin protein synthesis inhibition reporter; in the data active means inhibition mostly above about 28%, no sharp cut-off; inactive means mostly below about 43%
CHX counter: counter-screen for Shiga toxin inhibitors: cycloheximide protein synthesis inhibition; cell reporter, cycloheximide protein synthesis inhibition counterscreen; max response, %; 300,000 tested, 12% active; AID 2314; in the data active means max response mostly above about 13%, no sharp cut-off; inactive means mostly below about 14%; further: read at 38.3 µM for the half of the compounds with a filed dose
FMDV antiviral: blocks foot and mouth disease virus; FMDV antiviral cell-based qHTS; Potency, µM (top dose mostly 57.9 µM), most hits filed as inhibitors; 410,000 tested, 1.2% active; calls by dose curve; tested in HEK293T cells; further: read-out not given here; nearly all actives have a fitted effect of over 45% in size
Sm TGR inh: blocks Schistosoma mansoni thioredoxin glutathione reductase | Q962Y6 | 360,000 tested, 3% active | Potency, µM (series often up to 114 µM), actives largely listed as inhibitors | purified TGR, DTNB reduction, TNB absorbance 405 nm; active means well fitted inhibition curve with a large enough effect; inconclusive means small, poorly fitted or top-dose-only effect; inactive means no such curve, though single readings can be large or run the other way; further: nearly all actives have a fitted effect of over 60% in size
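TGR 20 nM + NADPH 100 uM (dispensed conc.), cpd preinc 15 min RT; start with NADPH (500 uM addition) then DTNB (15 mM addition). Kinetic TNB absorbance, 405 nm filter. Four-parameter Hill fit across titration.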
Hits are given with their value. Rows were chosen to be rich in hits. Some 12% of all compounds tested hit in one or more screens of this group.

What do the screens show for `CC(C)(C)c1ccc(C(=O)c2c[nH]c(C(=O)NCc3cccnc3)c2)cc1`?
Shiga inhibitor: inactive; CHX counter: 20.5; FMDV antiviral: inactive; Sm TGR inh: inactive

What do the screens show for `O=c1c(-c2ccccc2)n[nH]c2ccccc12`?
Shiga inhibitor: 72; CHX counter: 74; FMDV antiviral: inactive; Sm TGR inh: inactive

How did Cc1ccc(C(=O)NC(=S)Nc2ccc(NC(=O)c3cccc(Cl)c3)cc2)cc1 do in these assays?
Shiga inhibitor: inactive; CHX counter: inactive; FMDV antiviral: inactive; Sm TGR inh: inactive

What do the screens show for `c1csc(-c2nc3ccccc3s2)c1`?
Shiga inhibitor: 95.6; CHX counter: 55.9; FMDV antiviral: inactive; Sm TGR inh: inactive

Results for CC(=O)Nc1cccc(NC(=O)CSc2ncc(-c3ccc(Cl)cc3)n2Cc2ccco2)c1 ?
Shiga inhibitor: inactive; CHX counter: inactive; FMDV antiviral: 14.1µM; Sm TGR inh: inactive

What do the screens show for `CC(C)(C)c1ccc(/C=C/C(=O)N2CCCCC2)cc1`?
Shiga inhibitor: 81; CHX counter: 51; FMDV antiviral: inactive; Sm TGR inh: inactive

What do the screens show for `CCS(=O)(=O)N1CC(=O)N(c2ccc(Cl)cc2)C(C)(C(=O)NC2CCCCC2)C1` (stereo not given)?
FMDV antiviral: inactive; Sm TGR inh: inactive

What do the screens show for `O=C(O)c1ccc(S(=O)(=O)NN=Cc2c[nH]c3ccccc23)cc1`?
FMDV antiviral: inactive

How did O=C(Nc1sc2c(c1C(=O)NCc1cccnc1)CCCC2)c1cc(=O)c2ccccc2o1 do in these assays?
FMDV antiviral: inactive; Sm TGR inh: inactive

Results for COc1ccccc1-c1nc2c(c(SCC(=O)Nc3ccc(C)c(C)c3)n1)Cc1c(CO)cnc(C)c1O2 ?
FMDV antiviral: inactive; Sm TGR inh: inactive

Results for O=C(Nc1cccc(O)c1)c1c(O)c2ccccc2[nH]c1=O ?
Shiga inhibitor: 38.2; CHX counter: 48.1; FMDV antiviral: inactive; Sm TGR inh: inactive

How did Cc1ccc(-c2csc(NC(=O)N3CCOCC3)n2)cc1 do in these assays?
Shiga inhibitor: 110.8; CHX counter: 37.8; FMDV antiviral: inactive

What do the screens show for `O=C(/C=C/c1ccc(N2CCCCC2)c([N+](=O)[O-])c1)c1ccc(O)cc1`?
Shiga inhibitor: 55; CHX counter: 47; FMDV antiviral: inactive; Sm TGR inh: inactive

Results for NC(=O)c1cc2ccc(O)cc2oc1=Nc1ccccc1 ?
Shiga inhibitor: 50.3; CHX counter: 62.9; FMDV antiviral: inactive; Sm TGR inh: inactive

What do the screens show for `CCc1ccc(S(=O)(=O)/N=C2\C=C(Nc3cccc(C(=O)O)c3)C(=O)c3ccccc32)cc1`?
Shiga inhibitor: inactive; CHX counter: inactive; FMDV antiviral: inconclusive; Sm TGR inh: inactive

Results for COc1ccc(OC(=O)c2cc3ccccc3o2)cc1 ?
Shiga inhibitor: inactive; CHX counter: inactive; FMDV antiviral: inactive; Sm TGR inh: inactive

What do the screens show for `COc1ccccc1NC(=O)CC1Sc2ccc(C(F)(F)F)cc2NC1=O` (stereo not given)?
FMDV antiviral: inactive; Sm TGR inh: inactive

What do the screens show for `Nc1nnnn1CC(=O)N/N=C/C=C/c1ccccc1`?
Shiga inhibitor: inactive; CHX counter: inactive; FMDV antiviral: inactive; Sm TGR inh: inactive

Results for COc1ccc(C(=O)N2c3ccccc3C(=O)OC2c2ccc3c(c2)OCO3)cc1 (stereo not given) ?
Shiga inhibitor: inactive; CHX counter: 20; FMDV antiviral: inactive; Sm TGR inh: inactive

Results for CSc1cccc(Nc2nc3c(S(=O)(=O)c4ccccc4)nnn3c3ccc(Cl)cc23)c1 ?
FMDV antiviral: inactive; Sm TGR inh: inactive

Results for c1ccc(-c2onc3cc4c(cc23)OCCO4)cc1 ?
Shiga inhibitor: active; CHX counter: 35; FMDV antiviral: inactive; Sm TGR inh: inactive

Results for COc1ccc(Br)cc1Cn1nnc(C(=O)Nc2cccc(SC)c2)c1N ?
FMDV antiviral: inactive; Sm TGR inh: inactive

What do the screens show for `CCOC(=O)c1cccc(NC(=O)NCCc2c(C)nn(C)c2C)c1`?
FMDV antiviral: inactive; Sm TGR inh: inactive

Results for O=C(Nc1ccc2c(c1)OCCO2)C1CCCN1C(=O)Nc1ccc(F)cc1 (stereo not given) ?
Shiga inhibitor: inactive; CHX counter: 12; FMDV antiviral: inactive; Sm TGR inh: inactive

Results for COc1ccc(-c2cc3ccc(O)c(CN4CCCCC4C)c3oc2=O)cc1OC (stereo not given) ?
FMDV antiviral: inactive; Sm TGR inh: inactive

Results for CNc1c([N+](=O)[O-])cnn1-c1ccccc1Cl ?
Shiga inhibitor: inactive; CHX counter: 15.3; FMDV antiviral: inactive; Sm TGR inh: inactive

Results for Cc1ccc(-c2nc(CSCC(=O)N3CCN(C(=O)c4ccco4)CC3)c(C)o2)cc1 ?
Shiga inhibitor: inactive; CHX counter: inactive; FMDV antiviral: inconclusive; Sm TGR inh: 40µM

Results for O=C1c2[nH]nc(-c3ccccc3O)c2C(c2ccc(Cl)cc2)N1Cc1ccco1 (stereo not given) ?
FMDV antiviral: inactive; Sm TGR inh: inactive

What do the screens show for `O=C(Nc1ccncc1)c1cccc(S(=O)(=O)N2CCN(c3ccc(F)cc3)CC2)c1`?
FMDV antiviral: 20µM; Sm TGR inh: inactive

What do the screens show for `COc1ccc(C2=NO[C@@H]3C(=O)N(c4ccc5c(c4)OCCO5)C(=O)[C@H]23)cc1OC`?
Shiga inhibitor: 48; CHX counter: 38; FMDV antiviral: inconclusive; Sm TGR inh: 45µM

Results for CCOc1ccc(CCNC(=O)c2c(C)oc3ncn(CC(C)C)c(=O)c23)cc1 ?
FMDV antiviral: inactive; Sm TGR inh: inactive

How did Cc1ccc2nc(Cl)c(/C=C/C(=O)c3ccco3)cc2c1 do in these assays?
Shiga inhibitor: 80.9; CHX counter: 57.3; FMDV antiviral: inconclusive; Sm TGR inh: inconclusive

How did CCOc1ccc(N(CC(=O)Nc2ccc(C)cc2)S(C)(=O)=O)cc1 do in these assays?
Shiga inhibitor: 66; CHX counter: 37; FMDV antiviral: inactive; Sm TGR inh: inactive

Results for C[C@H](CCC(=O)O)C1CC[C@H]2C3CC[C@@H]4C[C@H](O)CC[C@]4(C)C3C[C@H](O)[C@]12C (stereo not given in full) ?
FMDV antiviral: inactive

What do the screens show for `COc1ccccc1-c1n[nH]c(=S)n1N`?
Shiga inhibitor: inactive; CHX counter: inactive; FMDV antiviral: inactive; Sm TGR inh: inactive

Results for O=C(Cn1cc(C(F)(F)F)cc(Cl)c1=O)NCc1ccccc1 ?
Shiga inhibitor: 73; CHX counter: 44; FMDV antiviral: inactive; Sm TGR inh: inactive

Results for CCOc1ccccc1NC(=O)c1c(NCc2sccc2C)sc2c1CCCCC2 ?
FMDV antiviral: inactive; Sm TGR inh: 40µM

Results for N#CC1=C(N)Oc2c(ccc3cccnc23)C1c1ccccc1 (stereo not given) ?
Shiga inhibitor: inactive; CHX counter: inactive; FMDV antiviral: inconclusive; Sm TGR inh: 40µM

Results for CNC(=O)CSCc1c(F)cccc1Cl ?
Shiga inhibitor: inactive; CHX counter: inactive; FMDV antiviral: inactive; Sm TGR inh: inactive

How did CCCOC(=O)/C(=C\C=C\c1ccco1)NC(=O)c1ccccc1 do in these assays?
Shiga inhibitor: 115; CHX counter: 51; FMDV antiviral: inactive; Sm TGR inh: 8.9µM

How did C/C(=N\NC(=O)C1CC1)c1cccnc1 do in these assays?
Shiga inhibitor: inactive; CHX counter: inactive; FMDV antiviral: inactive; Sm TGR inh: inactive

How did Cc1ccc2c(c1)Cc1c(nc(-c3ccc(F)cc3)nc1SCC(=O)N1CCCCC1)O2 do in these assays?
FMDV antiviral: inactive; Sm TGR inh: inactive

What do the screens show for `COc1ccc2c(c1)CCN(C(=O)CCl)C2C1C(=O)CCCC1=O` (stereo not given)?
Shiga inhibitor: inactive; CHX counter: inactive; FMDV antiviral: inactive; Sm TGR inh: inconclusive

How did COc1ccc(-c2nnc(SCC(=O)Nc3ccccc3OC)o2)cc1 do in these assays?
Shiga inhibitor: 58; CHX counter: 25; FMDV antiviral: inactive; Sm TGR inh: inactive
